Key:
Assay in all cases: log2 ratio of Biotin-Ahx-Ub-VS probe labelling (fragment/DMSO); higher = less target engagement (more negative = stronger competition), active = hit call of the paper (q ≤ 0.05, log2 ratio ≤ -1)
Conditions in all cases: compound concentration: 200 uM; treatment time: 3 h
USP34 = USP34 (UniProt Q70CQ2)
Method in brief: (§1)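 Labelled DUBs from HEK293T lysate were NeutrAvidin-enriched, digested with LysC and trypsin, and run by diaPASEF LC-MS/MS. Before that, each 495 µg sample in Tris/CHAPS/IGEPAL buffer with protease inhibitors was treated in triplicate with fragment at 200 µM or vehicle for 3 h, then with Biotin-Ahx-Ub-VS at 0.5 µM final for 1 h. Values are average log2 ratios of fragment over vehicle by unpaired t-test, based on global-median-normalised Spectronaut label-free quantities from proteins with ≥2 unique peptides.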

USP36 = molecular target: T1, USP36 (UniProt Q9P275)
T1 sequence (whole entry): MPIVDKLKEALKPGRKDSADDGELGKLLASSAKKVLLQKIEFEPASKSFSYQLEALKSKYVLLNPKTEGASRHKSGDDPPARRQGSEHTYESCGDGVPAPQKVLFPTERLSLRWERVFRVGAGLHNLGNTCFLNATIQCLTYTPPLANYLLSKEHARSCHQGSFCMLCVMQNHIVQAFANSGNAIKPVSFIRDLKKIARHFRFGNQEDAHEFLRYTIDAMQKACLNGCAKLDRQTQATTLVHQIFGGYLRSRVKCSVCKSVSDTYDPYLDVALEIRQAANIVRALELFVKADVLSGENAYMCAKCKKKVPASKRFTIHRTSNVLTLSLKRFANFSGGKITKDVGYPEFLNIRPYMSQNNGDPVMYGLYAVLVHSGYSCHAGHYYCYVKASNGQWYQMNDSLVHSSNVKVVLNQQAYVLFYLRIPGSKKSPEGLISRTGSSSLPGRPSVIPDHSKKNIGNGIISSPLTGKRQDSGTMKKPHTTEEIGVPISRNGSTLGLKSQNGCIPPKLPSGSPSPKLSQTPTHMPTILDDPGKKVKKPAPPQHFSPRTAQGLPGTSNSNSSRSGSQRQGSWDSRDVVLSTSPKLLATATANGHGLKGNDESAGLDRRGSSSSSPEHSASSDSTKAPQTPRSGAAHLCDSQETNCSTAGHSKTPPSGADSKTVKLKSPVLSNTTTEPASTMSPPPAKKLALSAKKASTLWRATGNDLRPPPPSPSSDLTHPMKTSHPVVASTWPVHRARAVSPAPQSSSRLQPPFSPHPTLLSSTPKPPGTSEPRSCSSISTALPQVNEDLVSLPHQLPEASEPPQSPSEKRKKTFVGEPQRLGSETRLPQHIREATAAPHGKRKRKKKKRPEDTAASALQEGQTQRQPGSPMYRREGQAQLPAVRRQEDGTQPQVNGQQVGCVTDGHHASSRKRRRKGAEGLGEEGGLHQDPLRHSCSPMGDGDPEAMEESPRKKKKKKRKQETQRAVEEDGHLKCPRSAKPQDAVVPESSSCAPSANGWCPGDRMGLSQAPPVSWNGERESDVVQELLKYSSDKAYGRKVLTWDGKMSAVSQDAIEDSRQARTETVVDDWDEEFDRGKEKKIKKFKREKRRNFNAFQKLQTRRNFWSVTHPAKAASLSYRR
Method in brief: as §1

USP38 = molecular target: T2, USP38 (UniProt Q8NB14)
T2 sequence (whole entry): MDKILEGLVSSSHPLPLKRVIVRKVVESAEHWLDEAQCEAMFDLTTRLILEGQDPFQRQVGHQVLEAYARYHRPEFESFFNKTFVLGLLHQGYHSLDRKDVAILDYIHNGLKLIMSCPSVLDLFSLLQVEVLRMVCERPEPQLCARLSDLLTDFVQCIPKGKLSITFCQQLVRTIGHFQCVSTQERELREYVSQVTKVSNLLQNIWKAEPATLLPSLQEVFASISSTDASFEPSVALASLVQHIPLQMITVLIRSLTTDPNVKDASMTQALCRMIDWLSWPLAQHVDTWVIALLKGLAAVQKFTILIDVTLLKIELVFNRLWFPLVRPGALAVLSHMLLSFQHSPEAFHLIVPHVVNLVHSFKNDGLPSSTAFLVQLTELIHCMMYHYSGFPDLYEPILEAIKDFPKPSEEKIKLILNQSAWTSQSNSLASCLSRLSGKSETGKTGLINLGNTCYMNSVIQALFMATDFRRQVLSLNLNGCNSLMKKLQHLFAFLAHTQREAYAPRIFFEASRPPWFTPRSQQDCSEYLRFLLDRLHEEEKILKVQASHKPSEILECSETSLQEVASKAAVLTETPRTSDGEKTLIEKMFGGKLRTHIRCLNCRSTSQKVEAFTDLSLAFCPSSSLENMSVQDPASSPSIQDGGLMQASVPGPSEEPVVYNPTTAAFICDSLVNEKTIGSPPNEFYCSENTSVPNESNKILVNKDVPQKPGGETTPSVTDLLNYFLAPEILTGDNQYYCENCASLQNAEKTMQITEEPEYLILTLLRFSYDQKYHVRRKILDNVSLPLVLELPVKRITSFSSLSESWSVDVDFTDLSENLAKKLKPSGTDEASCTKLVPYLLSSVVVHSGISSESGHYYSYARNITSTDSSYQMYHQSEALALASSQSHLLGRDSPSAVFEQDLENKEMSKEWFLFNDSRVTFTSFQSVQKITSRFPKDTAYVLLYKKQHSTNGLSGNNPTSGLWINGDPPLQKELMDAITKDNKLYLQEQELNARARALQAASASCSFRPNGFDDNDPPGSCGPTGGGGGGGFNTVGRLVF
Method in brief: as §1

USP39 = molecular target: T3, USP39 (UniProt Q53GS9)
T3 sequence (whole entry): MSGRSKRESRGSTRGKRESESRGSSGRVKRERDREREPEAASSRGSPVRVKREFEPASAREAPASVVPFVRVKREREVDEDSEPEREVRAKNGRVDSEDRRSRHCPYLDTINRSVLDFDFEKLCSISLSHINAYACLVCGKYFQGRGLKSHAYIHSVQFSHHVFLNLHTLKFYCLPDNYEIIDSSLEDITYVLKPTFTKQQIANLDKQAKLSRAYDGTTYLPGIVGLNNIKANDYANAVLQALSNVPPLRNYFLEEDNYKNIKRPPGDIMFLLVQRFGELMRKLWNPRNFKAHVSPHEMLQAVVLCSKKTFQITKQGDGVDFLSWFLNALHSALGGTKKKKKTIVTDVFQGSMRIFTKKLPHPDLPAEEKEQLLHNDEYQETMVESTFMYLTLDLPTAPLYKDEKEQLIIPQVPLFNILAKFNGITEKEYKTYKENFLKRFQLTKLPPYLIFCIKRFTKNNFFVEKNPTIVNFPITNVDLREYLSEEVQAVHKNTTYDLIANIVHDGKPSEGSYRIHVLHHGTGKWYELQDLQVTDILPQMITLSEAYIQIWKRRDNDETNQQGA
Method in brief: as §1

USP4 = molecular target: T4, USP4 (UniProt Q13107)
T4 sequence (whole entry): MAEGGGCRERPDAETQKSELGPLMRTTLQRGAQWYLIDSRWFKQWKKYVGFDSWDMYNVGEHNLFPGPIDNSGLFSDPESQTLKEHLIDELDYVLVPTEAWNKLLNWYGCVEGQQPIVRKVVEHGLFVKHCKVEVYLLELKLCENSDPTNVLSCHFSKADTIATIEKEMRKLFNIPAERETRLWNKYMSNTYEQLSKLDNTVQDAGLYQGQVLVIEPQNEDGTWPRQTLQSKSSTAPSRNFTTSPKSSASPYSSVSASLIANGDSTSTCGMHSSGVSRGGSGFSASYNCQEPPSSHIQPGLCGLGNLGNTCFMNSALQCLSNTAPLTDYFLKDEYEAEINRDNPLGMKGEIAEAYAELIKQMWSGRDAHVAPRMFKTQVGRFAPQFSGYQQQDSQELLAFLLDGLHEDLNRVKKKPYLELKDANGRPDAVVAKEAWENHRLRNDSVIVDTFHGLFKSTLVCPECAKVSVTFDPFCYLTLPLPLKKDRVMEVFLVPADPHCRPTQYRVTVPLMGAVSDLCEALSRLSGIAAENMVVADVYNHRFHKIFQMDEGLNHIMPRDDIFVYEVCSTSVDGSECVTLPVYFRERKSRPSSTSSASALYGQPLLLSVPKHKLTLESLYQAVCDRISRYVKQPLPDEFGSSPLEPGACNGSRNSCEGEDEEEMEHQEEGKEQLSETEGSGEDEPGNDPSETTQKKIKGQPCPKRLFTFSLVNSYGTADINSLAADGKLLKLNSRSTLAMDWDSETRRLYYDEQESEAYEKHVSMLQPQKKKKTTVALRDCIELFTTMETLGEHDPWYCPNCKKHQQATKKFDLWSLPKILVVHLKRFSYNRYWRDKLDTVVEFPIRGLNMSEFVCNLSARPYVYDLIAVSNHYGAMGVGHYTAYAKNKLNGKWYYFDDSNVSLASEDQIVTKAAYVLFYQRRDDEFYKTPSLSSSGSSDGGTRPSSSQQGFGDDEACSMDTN
Method in brief: as §1

Measured: log2 ratio of Biotin-Ahx-Ub-VS probe labelling

Sequence of USP34 (Q70CQ2 whole entry, the tested form may be a part): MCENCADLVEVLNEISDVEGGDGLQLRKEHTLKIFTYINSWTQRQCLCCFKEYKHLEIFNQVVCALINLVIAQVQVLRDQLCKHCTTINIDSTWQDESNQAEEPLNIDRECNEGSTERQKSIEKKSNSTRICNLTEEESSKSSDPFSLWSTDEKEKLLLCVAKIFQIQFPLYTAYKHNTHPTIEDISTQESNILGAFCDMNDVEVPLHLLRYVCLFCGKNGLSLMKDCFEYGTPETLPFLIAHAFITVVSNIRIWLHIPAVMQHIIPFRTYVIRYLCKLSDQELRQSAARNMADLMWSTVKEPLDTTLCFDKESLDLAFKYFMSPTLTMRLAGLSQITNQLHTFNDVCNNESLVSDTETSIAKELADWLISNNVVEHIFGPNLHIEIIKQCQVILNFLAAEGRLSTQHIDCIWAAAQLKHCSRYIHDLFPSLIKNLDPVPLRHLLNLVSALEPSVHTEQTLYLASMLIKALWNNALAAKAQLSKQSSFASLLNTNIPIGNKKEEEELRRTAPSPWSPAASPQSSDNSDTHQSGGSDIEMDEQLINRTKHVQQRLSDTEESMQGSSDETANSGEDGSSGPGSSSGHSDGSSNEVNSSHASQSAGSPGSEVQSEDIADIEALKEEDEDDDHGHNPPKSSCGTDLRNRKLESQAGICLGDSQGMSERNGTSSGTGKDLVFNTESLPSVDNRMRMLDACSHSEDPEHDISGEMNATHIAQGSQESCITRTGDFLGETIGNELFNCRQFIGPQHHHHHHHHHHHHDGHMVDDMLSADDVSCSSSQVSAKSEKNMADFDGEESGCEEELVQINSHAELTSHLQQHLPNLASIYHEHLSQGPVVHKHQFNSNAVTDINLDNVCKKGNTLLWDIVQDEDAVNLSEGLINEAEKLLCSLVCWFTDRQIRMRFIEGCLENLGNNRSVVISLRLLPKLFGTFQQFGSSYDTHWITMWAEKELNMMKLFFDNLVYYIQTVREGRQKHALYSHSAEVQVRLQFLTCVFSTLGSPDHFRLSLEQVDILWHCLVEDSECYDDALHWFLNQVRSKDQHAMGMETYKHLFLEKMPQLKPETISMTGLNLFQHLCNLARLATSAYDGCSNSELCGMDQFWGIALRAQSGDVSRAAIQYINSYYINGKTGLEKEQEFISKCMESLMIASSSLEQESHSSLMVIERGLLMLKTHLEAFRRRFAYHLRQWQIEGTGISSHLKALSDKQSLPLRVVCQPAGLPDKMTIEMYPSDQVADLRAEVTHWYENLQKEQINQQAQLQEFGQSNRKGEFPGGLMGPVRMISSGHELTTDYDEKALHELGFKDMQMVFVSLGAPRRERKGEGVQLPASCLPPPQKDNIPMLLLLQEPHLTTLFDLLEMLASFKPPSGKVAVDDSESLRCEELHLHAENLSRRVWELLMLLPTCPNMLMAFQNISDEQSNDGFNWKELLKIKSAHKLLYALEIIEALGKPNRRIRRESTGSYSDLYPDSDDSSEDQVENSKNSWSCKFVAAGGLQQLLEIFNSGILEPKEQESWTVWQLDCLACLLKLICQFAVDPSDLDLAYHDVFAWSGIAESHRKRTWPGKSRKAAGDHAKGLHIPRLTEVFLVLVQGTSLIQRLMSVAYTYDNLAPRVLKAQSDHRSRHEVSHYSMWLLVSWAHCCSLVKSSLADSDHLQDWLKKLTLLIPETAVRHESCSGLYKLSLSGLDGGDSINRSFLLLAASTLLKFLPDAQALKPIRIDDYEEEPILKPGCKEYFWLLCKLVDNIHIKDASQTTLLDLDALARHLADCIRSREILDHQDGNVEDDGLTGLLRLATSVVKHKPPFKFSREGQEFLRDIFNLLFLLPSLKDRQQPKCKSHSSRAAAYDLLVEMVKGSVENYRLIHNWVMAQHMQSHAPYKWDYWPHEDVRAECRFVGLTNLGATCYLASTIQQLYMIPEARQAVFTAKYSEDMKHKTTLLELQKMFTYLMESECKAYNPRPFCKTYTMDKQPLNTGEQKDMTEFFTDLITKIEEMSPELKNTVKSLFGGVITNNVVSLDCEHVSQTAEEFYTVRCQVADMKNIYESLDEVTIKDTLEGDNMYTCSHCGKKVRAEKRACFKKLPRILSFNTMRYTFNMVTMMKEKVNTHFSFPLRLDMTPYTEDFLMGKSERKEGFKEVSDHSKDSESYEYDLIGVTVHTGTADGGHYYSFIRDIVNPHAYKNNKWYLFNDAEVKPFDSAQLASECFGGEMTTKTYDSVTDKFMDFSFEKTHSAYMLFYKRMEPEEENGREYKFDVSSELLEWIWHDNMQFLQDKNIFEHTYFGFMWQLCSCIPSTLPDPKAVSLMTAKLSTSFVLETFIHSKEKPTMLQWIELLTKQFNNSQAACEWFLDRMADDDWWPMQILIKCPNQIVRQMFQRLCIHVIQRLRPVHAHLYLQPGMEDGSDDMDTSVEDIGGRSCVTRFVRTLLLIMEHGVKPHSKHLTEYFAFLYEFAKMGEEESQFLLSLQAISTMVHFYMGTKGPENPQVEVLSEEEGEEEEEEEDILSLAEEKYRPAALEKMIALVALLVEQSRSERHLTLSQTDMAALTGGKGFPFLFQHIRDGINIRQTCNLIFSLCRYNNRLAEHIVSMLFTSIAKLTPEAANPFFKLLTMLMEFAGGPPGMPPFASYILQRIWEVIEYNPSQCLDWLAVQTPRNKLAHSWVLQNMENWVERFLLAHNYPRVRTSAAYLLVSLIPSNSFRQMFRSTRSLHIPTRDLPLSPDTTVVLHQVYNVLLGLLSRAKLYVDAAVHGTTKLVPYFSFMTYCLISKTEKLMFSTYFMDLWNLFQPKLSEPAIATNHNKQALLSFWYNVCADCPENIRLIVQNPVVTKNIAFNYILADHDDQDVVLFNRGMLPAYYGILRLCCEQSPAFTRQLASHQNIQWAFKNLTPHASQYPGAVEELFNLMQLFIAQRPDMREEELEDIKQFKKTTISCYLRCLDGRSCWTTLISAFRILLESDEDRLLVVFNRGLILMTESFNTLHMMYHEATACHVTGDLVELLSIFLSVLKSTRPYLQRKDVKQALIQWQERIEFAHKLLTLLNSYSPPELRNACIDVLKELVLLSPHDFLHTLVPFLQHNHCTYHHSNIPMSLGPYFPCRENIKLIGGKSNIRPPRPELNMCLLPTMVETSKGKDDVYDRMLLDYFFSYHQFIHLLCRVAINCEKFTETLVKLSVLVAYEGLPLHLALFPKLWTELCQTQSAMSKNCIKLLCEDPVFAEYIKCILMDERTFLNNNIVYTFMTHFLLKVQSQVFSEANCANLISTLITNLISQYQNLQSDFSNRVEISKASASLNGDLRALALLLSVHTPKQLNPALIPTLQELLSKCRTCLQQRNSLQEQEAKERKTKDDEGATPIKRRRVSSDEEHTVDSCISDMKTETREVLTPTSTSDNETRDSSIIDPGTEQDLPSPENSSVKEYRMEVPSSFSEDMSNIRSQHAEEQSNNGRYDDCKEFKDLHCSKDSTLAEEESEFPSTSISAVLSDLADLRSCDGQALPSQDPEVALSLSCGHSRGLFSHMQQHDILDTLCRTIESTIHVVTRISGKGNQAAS

Cl.O=C(CCl)NCCc1ncc(F)cc1F
inactive: USP34 -0.216 | USP36 -0.308 | USP38 -0.203 | USP39 -0.202 | USP4 0.0209
